About 8,800 targets were measured; listed, in parts, are those with a hit and a random draw of the rest. About 0.5% of all pairs of compound and target were hits.
What was measured:
Assay in all cases: log2 fold change, soluble protein after heating vs DMSO (PISA); higher = thermal stabilisation; K562 lysate, 10 uM; active = over 0.2 and 3.5 SD of the protein, either way, in both replicates (recomputed)
nilotinib = compound: Cc1cn(-c2cc(NC(=O)c3ccc(C)c(Nc4nccc(-c5cccnc5)n4)c3)cc(C(F)(F)F)c2)cn1 [nilotinib]
Summary of the method: (§1)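 Quantification was by TMTpro 16plex LC-MS/MS with equalised channel sums, applied to the supernatant after 21,000xg for 90 min. Samples were crude K562 extract at 1 mg/mL protein in PBS pH 7.4 with 1 mM MgCl2, treated with 10 μM compound for 30 min, heated for 3 min across 48°C-58°C, pooled and brought to 0.5% NP-40 at 4°C. Values are log-two fold changes in thermal stability relative to solvent controls, from duplicates.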

[1] = compound: Cc1nc(Nc2n[nH]c3c2CN(C(=O)N[C@H](CN(C)C)c2ccccc2)C3(C)C)c2sccc2n1
Summary of the method: as §1

dasatinib = compound: Cc1nc(Nc2ncc(C(=O)Nc3c(C)cccc3Cl)s2)cc(N2CCN(CCO)CC2)n1 [dasatinib]
Summary of the method: as §1

[2] = compound: Cc1ncc(-c2ccnc(Nc3ccc(S(C)(=O)=O)cc3)n2)n1C(C)C
Summary of the method: as §1

[3] = compound: Cn1cc(-c2ccc3c(c2)CCN3C(=O)Cc2cccc(C(F)(F)F)c2)c2c(N)ncnc21
Summary of the method: as §1

quisinostat = compound: Cn1cc(CNCC2CCN(c3ncc(C(=O)NO)cn3)CC2)c2ccccc21 [quisinostat]
Summary of the method: as §1

tipifarnib = compound: Cn1cncc1[C@@](N)(c1ccc(Cl)cc1)c1ccc2c(c1)c(-c1cccc(Cl)c1)cc(=O)n2C [tipifarnib]
Summary of the method: as §1

[4] = compound: NC(=O)Nc1cc(-c2cccc(F)c2)sc1C(=O)N[C@H]1CCCNC1
Summary of the method: as §1

[5] = compound: NC(=O)c1cnc(N[C@@H]2CCCC[C@@H]2N)nc1Nc1cccc(-n2nccn2)c1
Summary of the method: as §1

[6] = compound: NC1(c2ccc(-c3nc4ccn5c(=O)[nH]nc5c4cc3-c3ccccc3)cc2)CCC1
Summary of the method: as §1

[7] = compound: NCC(=O)Nc1ccc(-n2nc(C(F)(F)F)cc2-c2ccc3c(ccc4ccccc43)c2)cc1
Summary of the method: as §1

vorinostat = compound: O=C(CCCCCCC(=O)Nc1ccccc1)NO [vorinostat]
Summary of the method: as §1

silmitasertib = compound: O=C(O)c1ccc2c(c1)nc(Nc1cccc(Cl)c1)c1ccncc12 [silmitasertib]
Summary of the method: as §1

[8] = compound: O=C1NC(=O)C(c2cnc3ccccn23)=C1c1cn2c3c(cc(F)cc13)CN(C(=O)N1CCCCC1)CC2
Summary of the method: as §1

entospletinib = compound: c1cn2cc(-c3ccc4cn[nH]c4c3)nc(Nc3ccc(N4CCOCC4)cc3)c2n1 [entospletinib]
Summary of the method: as §1

Measured: log2 fold change

TTC4 (UniProt O95801)
UniProt O95801, sequence (O95801 whole entry, looked up): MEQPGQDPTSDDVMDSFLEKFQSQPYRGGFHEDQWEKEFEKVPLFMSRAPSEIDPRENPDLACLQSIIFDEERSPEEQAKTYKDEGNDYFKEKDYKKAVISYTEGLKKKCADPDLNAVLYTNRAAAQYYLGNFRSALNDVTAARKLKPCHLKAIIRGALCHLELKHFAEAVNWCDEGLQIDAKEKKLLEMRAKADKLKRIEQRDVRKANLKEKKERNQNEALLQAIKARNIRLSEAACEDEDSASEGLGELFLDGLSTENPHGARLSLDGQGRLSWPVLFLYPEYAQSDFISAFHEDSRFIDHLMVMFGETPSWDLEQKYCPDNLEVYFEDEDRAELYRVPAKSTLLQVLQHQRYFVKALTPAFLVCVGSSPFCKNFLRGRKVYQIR
inactive: nilotinib -0.04 | [1] -0.034 | dasatinib 0.025 | [2] -0.018 | [3] 0.012 | quisinostat -0.07 | tipifarnib -0.01 | [4] 0.025 | [5] 0.023 | [6] -0.018 | [7] 0.013 | silmitasertib 0.022 | [8] -0.009 | entospletinib 0
active: vorinostat -0.498

TBL2 (UniProt Q9Y4P3)
UniProt Q9Y4P3, sequence (Q9Y4P3 whole entry, looked up): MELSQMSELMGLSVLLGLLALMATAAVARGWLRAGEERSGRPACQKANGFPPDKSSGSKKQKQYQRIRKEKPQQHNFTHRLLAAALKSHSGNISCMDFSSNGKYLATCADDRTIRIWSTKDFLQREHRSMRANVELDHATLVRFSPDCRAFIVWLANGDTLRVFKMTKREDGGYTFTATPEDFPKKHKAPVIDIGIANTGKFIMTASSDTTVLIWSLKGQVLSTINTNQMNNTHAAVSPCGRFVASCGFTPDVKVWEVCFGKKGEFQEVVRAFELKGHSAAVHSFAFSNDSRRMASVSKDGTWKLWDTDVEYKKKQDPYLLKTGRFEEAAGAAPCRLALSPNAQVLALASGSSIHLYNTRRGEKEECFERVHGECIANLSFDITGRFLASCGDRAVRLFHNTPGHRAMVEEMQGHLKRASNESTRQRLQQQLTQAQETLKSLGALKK
inactive: nilotinib -0.025 | [1] -0.043 | dasatinib -0.008 | [2] -0.004 | [3] 0.014 | quisinostat -0.031 | tipifarnib -0.06 | [4] -0.007 | [5] 0.003 | [6] -0.037 | [7] -0.035 | silmitasertib -0.007 | [8] -0.035 | entospletinib 0.02
active: vorinostat -0.292

TRIM33 (UniProt H0Y612)
active: vorinostat -0.335
inactive: nilotinib -0.021 | [1] 0.153 | dasatinib 0.043 | [2] 0.138 | [3] -0.033 | quisinostat -0.238 | tipifarnib -0.052 | [4] 0.069 | [5] -0.036 | [6] -0.106 | [7] -0.039 | silmitasertib 0.061 | [8] 0.03 | entospletinib 0.084

UGDH (UniProt O60701)
inactive: nilotinib 0.008 | [1] -0.012 | [2] 0.009 | [3] -0.034 | quisinostat 0.019 | tipifarnib 0.007 | [4] 0.039 | [5] -0.01 | [6] 0.006 | [7] 0.039 | vorinostat -0.206 | silmitasertib 0.001 | [8] 0.01 | entospletinib -0.01
active: dasatinib 0.217

TGOLN2 isoform 7 (UniProt O43493)
UniProt O43493, sequence (O43493 whole entry, looked up): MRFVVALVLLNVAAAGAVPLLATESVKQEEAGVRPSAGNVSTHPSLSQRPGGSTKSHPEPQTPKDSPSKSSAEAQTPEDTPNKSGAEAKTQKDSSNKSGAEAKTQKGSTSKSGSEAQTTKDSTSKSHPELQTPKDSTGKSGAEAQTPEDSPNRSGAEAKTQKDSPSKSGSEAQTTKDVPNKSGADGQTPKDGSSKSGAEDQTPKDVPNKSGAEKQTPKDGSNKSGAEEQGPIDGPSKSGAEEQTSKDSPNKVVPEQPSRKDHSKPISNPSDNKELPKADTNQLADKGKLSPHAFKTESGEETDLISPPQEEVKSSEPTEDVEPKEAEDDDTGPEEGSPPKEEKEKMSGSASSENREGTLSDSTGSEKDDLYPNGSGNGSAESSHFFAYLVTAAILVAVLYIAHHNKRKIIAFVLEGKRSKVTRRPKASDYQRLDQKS
inactive: nilotinib -0.059 | [1] -0.004 | dasatinib 0.023 | [2] 0.021 | [3] 0.033 | quisinostat -0.029 | tipifarnib -0.087 | [4] 0.014 | [5] 0.019 | [6] 0.008 | [7] -0.02 | vorinostat 0.089 | silmitasertib 0.055 | [8] -0.047 | entospletinib -0.019

TRIM56 (UniProt Q9BRZ2)
UniProt Q9BRZ2, sequence (Q9BRZ2 whole entry, looked up): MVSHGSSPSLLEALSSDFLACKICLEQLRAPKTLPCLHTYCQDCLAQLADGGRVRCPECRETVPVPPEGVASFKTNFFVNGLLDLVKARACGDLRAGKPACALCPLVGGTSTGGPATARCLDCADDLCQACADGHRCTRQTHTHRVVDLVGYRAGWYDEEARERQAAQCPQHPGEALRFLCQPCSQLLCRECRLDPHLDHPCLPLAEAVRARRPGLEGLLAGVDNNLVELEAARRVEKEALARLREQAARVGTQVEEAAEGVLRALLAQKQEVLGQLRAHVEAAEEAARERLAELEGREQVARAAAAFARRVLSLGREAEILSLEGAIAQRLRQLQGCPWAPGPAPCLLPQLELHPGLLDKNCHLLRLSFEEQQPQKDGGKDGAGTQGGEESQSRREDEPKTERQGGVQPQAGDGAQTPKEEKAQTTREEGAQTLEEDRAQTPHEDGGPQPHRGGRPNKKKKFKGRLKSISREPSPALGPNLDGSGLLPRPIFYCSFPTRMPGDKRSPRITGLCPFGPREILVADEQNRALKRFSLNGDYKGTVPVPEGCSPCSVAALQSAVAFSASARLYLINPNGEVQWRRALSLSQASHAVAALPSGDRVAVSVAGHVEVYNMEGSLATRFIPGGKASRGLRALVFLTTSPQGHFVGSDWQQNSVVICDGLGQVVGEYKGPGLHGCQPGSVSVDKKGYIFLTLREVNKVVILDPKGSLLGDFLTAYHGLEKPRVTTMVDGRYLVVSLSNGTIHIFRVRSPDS
active: vorinostat -0.428
inactive: nilotinib 0.033 | [1] 0.031 | dasatinib -0.073 | [2] -0.006 | [3] 0.017 | quisinostat -0.043 | tipifarnib -0.048 | [4] 0.005 | [5] -0.01 | [6] 0.007 | [7] -0.022 | silmitasertib -0.043 | [8] -0.016 | entospletinib -0.004

UBAP2L isoform 5 (UniProt Q14157)
inactive: nilotinib -0.141 | [1] 0.015 | dasatinib -0.035 | [2] 0.055 | [3] -0.058 | quisinostat 0.024 | tipifarnib -0.106 | [4] 0.048 | [5] 0.01 | [6] 0.02 | [7] 0.013 | vorinostat 0.126 | silmitasertib -0.037 | [8] -0.018 | entospletinib -0.042

TLK1 isoform 2 (UniProt Q9UKI8)
UniProt Q9UKI8, sequence (Q9UKI8 whole entry, looked up): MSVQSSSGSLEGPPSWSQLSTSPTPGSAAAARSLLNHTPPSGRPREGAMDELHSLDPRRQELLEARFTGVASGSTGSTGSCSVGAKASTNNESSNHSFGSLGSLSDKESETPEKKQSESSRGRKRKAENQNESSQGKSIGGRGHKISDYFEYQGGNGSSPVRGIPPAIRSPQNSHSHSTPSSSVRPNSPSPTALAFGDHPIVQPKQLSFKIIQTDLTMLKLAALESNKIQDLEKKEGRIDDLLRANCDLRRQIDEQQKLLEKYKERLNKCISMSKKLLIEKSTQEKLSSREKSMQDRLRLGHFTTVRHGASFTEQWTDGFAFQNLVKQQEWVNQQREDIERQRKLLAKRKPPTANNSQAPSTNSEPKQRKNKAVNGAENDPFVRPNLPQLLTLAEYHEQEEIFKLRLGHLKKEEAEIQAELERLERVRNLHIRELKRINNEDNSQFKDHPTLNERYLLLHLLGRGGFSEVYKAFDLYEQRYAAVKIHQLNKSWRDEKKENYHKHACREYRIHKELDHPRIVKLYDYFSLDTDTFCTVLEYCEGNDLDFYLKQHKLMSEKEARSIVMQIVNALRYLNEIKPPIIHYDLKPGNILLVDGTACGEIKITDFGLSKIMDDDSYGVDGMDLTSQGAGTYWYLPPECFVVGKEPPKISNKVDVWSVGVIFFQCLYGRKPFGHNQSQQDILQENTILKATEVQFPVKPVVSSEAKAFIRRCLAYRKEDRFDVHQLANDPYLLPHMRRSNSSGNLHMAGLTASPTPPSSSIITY
active: [1] 0.414 | vorinostat -0.369
inactive: nilotinib -0.044 | dasatinib -0.005 | [2] 0.188 | [3] -0.036 | quisinostat -0.23 | tipifarnib 0.023 | [4] 0.133 | [5] 0.035 | [6] -0.021 | [7] 0.001 | silmitasertib 0.117 | [8] 0.156 | entospletinib 0.04

UBA1 (UniProt P22314)
UniProt P22314, sequence (P22314 whole entry, looked up): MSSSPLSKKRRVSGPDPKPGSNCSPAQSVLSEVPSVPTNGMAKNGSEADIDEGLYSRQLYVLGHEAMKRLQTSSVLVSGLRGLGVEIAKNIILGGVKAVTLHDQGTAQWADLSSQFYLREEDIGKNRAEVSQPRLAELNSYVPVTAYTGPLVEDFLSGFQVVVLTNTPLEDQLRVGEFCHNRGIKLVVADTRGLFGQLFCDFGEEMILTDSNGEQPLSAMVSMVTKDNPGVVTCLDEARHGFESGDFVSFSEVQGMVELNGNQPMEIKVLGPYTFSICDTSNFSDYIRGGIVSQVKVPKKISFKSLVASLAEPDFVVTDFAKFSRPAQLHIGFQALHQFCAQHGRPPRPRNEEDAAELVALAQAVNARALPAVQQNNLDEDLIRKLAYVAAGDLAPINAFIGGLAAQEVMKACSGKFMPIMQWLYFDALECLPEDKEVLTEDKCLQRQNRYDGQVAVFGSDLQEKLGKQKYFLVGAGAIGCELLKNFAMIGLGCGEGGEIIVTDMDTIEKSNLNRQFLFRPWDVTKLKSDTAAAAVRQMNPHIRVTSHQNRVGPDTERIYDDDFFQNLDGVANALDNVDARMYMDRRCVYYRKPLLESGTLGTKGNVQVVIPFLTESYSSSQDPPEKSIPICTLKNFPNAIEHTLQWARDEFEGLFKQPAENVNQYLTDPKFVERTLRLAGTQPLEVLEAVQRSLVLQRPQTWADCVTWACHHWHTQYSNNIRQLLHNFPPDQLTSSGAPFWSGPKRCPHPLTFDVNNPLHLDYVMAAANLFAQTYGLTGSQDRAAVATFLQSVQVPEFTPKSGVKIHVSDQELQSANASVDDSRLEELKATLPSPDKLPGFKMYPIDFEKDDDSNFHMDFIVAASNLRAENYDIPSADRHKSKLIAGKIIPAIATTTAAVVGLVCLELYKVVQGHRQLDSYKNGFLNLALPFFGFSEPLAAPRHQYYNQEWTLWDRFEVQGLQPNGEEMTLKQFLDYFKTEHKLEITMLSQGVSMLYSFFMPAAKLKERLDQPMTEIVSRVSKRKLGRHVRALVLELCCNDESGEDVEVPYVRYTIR
inactive: nilotinib -0.004 | [1] 0.014 | dasatinib -0.026 | [2] 0.002 | [3] 0.028 | quisinostat -0.019 | tipifarnib -0.01 | [4] 0.019 | [5] 0.008 | [6] -0.011 | [7] 0.018 | silmitasertib 0.01 | [8] -0.003 | entospletinib 0.02
active: vorinostat -0.371

TOE1 (UniProt Q96GM8)
active: vorinostat -0.359
inactive: nilotinib -0.039 | [1] -0.012 | dasatinib 0.016 | [2] 0.04 | [3] 0.015 | quisinostat -0.036 | tipifarnib 0.006 | [4] 0.023 | [5] -0.013 | [6] -0.01 | [7] -0.003 | silmitasertib 0.041 | [8] 0.002 | entospletinib 0.043

TCAF2 (UniProt A6NFQ2)
active: vorinostat -0.27
inactive: nilotinib 0.051 | [1] 0.004 | dasatinib 0.001 | [2] 0.05 | [3] 0.042 | quisinostat -0.061 | tipifarnib -0.037 | [4] 0.047 | [5] 0.041 | [6] -0.011 | [7] 0.019 | silmitasertib 0 | [8] 0 | entospletinib -0.01

TIMELESS (UniProt Q9UNS1)
UniProt Q9UNS1, sequence (Q9UNS1 whole entry, looked up): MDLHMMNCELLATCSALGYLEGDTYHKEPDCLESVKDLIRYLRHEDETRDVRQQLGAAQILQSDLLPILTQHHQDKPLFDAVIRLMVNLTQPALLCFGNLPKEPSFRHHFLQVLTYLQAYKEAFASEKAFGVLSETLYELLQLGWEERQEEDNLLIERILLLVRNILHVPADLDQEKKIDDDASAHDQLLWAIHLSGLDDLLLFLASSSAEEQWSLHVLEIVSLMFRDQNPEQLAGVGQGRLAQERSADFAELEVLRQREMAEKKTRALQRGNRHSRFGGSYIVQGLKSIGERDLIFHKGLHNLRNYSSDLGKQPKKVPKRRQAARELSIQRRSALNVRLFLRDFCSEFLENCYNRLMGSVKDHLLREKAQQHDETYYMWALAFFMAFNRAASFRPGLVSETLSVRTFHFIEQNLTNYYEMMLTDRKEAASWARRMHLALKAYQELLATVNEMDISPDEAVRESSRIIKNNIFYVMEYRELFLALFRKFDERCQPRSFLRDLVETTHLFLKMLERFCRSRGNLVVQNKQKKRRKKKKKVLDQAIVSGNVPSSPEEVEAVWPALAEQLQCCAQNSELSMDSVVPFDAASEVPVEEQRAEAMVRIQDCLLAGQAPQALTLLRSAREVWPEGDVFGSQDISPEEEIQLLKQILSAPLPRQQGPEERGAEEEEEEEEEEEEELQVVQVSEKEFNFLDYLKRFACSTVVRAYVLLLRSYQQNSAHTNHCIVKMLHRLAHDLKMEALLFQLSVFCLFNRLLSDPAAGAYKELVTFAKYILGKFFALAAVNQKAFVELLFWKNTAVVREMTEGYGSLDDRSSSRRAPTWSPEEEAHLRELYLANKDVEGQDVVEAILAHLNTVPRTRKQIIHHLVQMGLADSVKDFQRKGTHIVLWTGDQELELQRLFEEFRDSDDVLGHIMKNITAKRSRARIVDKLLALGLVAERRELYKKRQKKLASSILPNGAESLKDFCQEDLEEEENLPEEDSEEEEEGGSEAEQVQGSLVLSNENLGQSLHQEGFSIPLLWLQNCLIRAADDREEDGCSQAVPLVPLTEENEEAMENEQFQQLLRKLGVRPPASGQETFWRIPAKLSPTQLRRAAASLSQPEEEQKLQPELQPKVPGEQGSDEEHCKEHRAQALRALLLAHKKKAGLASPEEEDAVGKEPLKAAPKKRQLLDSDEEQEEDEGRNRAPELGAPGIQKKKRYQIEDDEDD
active: vorinostat -0.412
inactive: nilotinib 0.018 | [1] -0.039 | dasatinib -0.082 | [2] 0.024 | [3] 0.005 | quisinostat -0.137 | tipifarnib -0.052 | [4] 0.045 | [5] 0.029 | [6] -0.035 | [7] 0 | silmitasertib 0.018 | [8] 0.062 | entospletinib 0.017

UBE3C (UniProt Q15386)
inactive: nilotinib -0.006 | [1] 0.025 | dasatinib -0.047 | [2] -0.017 | [3] 0.049 | quisinostat 0.013 | tipifarnib 0.01 | [4] 0.061 | [5] 0.027 | [6] -0.053 | [7] -0.009 | silmitasertib -0.001 | [8] 0 | entospletinib 0.05
active: vorinostat -0.479

UBR3 isoform 4 (UniProt Q6ZT12)
inactive: nilotinib 0.003 | [1] -0.033 | dasatinib -0.026 | [2] -0.005 | [3] 0.014 | quisinostat -0.069 | tipifarnib -0.009 | [4] 0.036 | [5] -0.032 | [6] -0.039 | [7] -0.011 | silmitasertib 0.023 | [8] -0.005 | entospletinib -0.003
active: vorinostat -0.43

TNKS (UniProt O95271)
inactive: nilotinib -0.053 | [1] -0.016 | dasatinib 0.081 | [2] 0.04 | [3] -0.051 | quisinostat -0.021 | tipifarnib 0.103 | [4] 0.032 | [5] 0.088 | [6] 0.028 | [7] -0.009 | vorinostat -0.1 | silmitasertib 0.06 | [8] -0.001 | entospletinib -0.085

UBR1 (UniProt Q8IWV7)
inactive: nilotinib -0.022 | [1] 0.01 | dasatinib -0.012 | [2] 0.013 | [3] 0.046 | quisinostat -0.093 | tipifarnib 0.007 | [4] 0.021 | [5] -0.006 | [6] -0.021 | [7] -0.04 | silmitasertib 0.025 | [8] 0.008 | entospletinib -0.024
active: vorinostat -0.239

TPP2 (UniProt P29144)
inactive: nilotinib 0.013 | [1] -0.005 | dasatinib -0.005 | [2] -0.02 | [3] 0.019 | quisinostat 0.01 | tipifarnib 0.006 | [4] 0.013 | [5] 0 | [6] 0.003 | [7] -0.015 | vorinostat -0.121 | silmitasertib 0.02 | [8] -0.011 | entospletinib 0.003

TPD52L2 isoform 7 (UniProt O43399)
inactive: nilotinib 0.022 | [1] 0.019 | dasatinib 0.056 | [2] 0.042 | [3] -0.009 | quisinostat 0.038 | tipifarnib -0.012 | [4] -0.022 | [5] -0.039 | [6] 0.049 | [7] -0.043 | vorinostat 0.148 | silmitasertib -0.044 | [8] -0.027 | entospletinib -0.016

TPP2 (UniProt Q5VZU9)
inactive: nilotinib 0.066 | [1] 0.035 | dasatinib -0.194 | [2] -0.015 | [3] 0.036 | quisinostat 0.084 | tipifarnib -0.001 | [4] 0.107 | [5] -0.006 | [6] -0.039 | [7] -0.125 | vorinostat -0.173 | silmitasertib 0.044 | [8] 0.002 | entospletinib 0.109

TNPO3 (UniProt Q9Y5L0)
active: vorinostat -0.317
inactive: nilotinib -0.016 | [1] 0.017 | dasatinib 0 | [2] 0.003 | [3] 0.009 | quisinostat -0.001 | tipifarnib 0.001 | [4] -0.002 | [5] -0.016 | [6] -0.01 | [7] 0.017 | silmitasertib 0.015 | [8] 0.009 | entospletinib 0.022

TGFBRAP1 (UniProt Q8WUH2)
inactive: nilotinib 0.005 | [1] -0.043 | dasatinib -0.048 | [2] -0.015 | [3] 0.06 | quisinostat -0.076 | tipifarnib 0.004 | [4] 0.029 | [5] 0.009 | [6] 0.04 | [7] -0.039 | silmitasertib 0.051 | [8] -0.018 | entospletinib 0.024
active: vorinostat -0.433

Source: the supplement of paper PMC10849652
